Common to all, as to test: NCI-60 one-dose screen, 48 h (100 = growth as untreated, 0 = no growth, -100 = all killed)
What all share (details): 10 µM unless noted

For assay [1], the system named is NCI-H23 lung.
The test system of assay [2] is NCI-H322M lung.
Assay [3] has as its system HOP-62 NSCLC.
The subject of assay [4] is NCI-H460 lung.
The subject of assay [5] is HOP-92 NSCLC.
In assay [6] the test system is A549/ATCC NSCLC.
In assay [7] the test system is 786-0 renal.
Assay [8] has as its system COLO 205 colon.
The subject of assay [9] is NCI-H522 lung.
For assay [10], the system named is NCI-H226 lung.

This is an account of results in PubChem BioAssay (NCI).

Compounds without any hit were thinned out: in the full panel of roughly 83,000, 20% have a hit.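 Treatment: one concentration, 48 hours, 96-well format. Scoring: percent growth, with anything below 10 considered active.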 Unmarked numbers belong to inactive results. Calls of active or inactive are those of the source.

For `Nc1c(C(=O)Nc2cccc3ccccc23)sc2nc3c(cc12)CCCCC3`, the growth in assay [1] was 44.8%; in [2], 51.3%; in [3], 38.9%; in assay [4] it was 9.6% (active); in assay [5], 63.2%; in assay [6], 19.3%. Also, the growth was 30.5% in assay [7] and 2.61% (active) in assay [8].

On to `COc1cc(NCC(=O)Nc2cc(Nc3cccc(C(F)(F)F)c3)ncn2)c(Cl)c(OC)c1Cl`, for which the growth in assay [1] is 91.9%; in [2] it was 101%; in assay [3], 87.6%; in [5] it was 92.7%; in assay [9], 67.8%; in assay [6] it was 81.2%. Moreover, the figures for the growth in assay [7] and in assay [8] were 97.2% and 104%, respectively.

As to `O=c1nc(-c2ccccc2)c2cc(-c3ccc(N4CCCC4)nc3)ccc2[nH]1`, the growth in assay [1] was 73.1%; in [2], 82.6%; in [3], 62.6%; in assay [4], 57.7%; in assay [5], 61.4%; in assay [9], 37.6%. The growth in [6] is 59.7%; in assay [7], 69.5%; in assay [8] it was 88.3%.

For the molecule `CN1CCN(/C=C2\CC(C(=O)NCc3ccc(Cl)cc3Cl)NC2=O)CC1` (configuration not stated), the growth in assay [1] was 99.5%; in assay [2], 104%; in assay [3] it was 108%; in assay [4] it was 104%; in assay [5], 98.8%; in assay [9] it was 98.3%. Further, the growth in assay [6] is 94.2%; in [7] it was 116%; in assay [8], 116%.

With `COc1ccc(-c2nnc(N3CCN(C(=O)CN4CCN(c5ccc(OC)cc5)CC4)CC3)nc2-c2ccc(OC)cc2)cc1`, the growth is 21.4% in assay [1]; 32.6% in assay [2]; 1.58% (active) in [3]; 29.3% in assay [4]; -62.9% (active) in [5]; -84.5% (active) in assay [9]. In addition, the growth was 59.1% in [6], 26.3% in assay [7] and 19% in [8].

With `COc1c(O)cc2oc3cc(O[C@@H]4OC(C)[C@@H](O)[C@H](O)C4O)c(CC=C(C)C)c(O)c3c(=O)c2c1CC=C(C)C` (some centres not stated), the growth in [1] is 89.4%; in assay [2], 107%; in [3], 110%; in assay [4] it was 90.5%; in assay [5], 89.2%; in assay [9], 68.5%. Moreover, the growth is 80% in [6], 101% in [7] and 114% in assay [8].

As for `Nc1c(C(=O)Nc2ccccn2)sc2nc3c(cc12)CCCCCC3`, the growth in assay [1] was 41%; in [2] it was 33%; in assay [3], 17.8%; in assay [4], 6.37% (active); in assay [5], 30.8%; in [9], 6.47% (active). The growth in assay [6] is 14.1%; in assay [7], 10.7%; in assay [8], 8.74% (active).

As for `COc1cc(N=Nc2cc(S(=O)(=O)O)cc3cc(S(=O)(=O)O)cc(O)c23)c(C)cc1N=Nc1c(S(=O)(=O)O)cc2cc(Nc3ccccc3)ccc2c1O`, the growth in assay [1] was 99.8%; in assay [2] it was 93.7%; in assay [3], 102%; in [4] it was 106%; in assay [5], 103%; in [9], 80.1%. Further, the growth was 101% in [6], 102% in assay [7] and 129% in assay [8].

For `Cc1nccc2c3ccc(OCc4cn(-c5ccccc5)nn4)cc3n(CCCc3ccccc3)c12`, the growth in assay [1] is 80.8%; in [2], 75.6%; in [3] it was 78.2%; in assay [4], 59.2%; in assay [5], 57.3%; in assay [6] it was 52.2%. The growth is 80% in assay [7] and 50.7% in assay [8].

As for `C=C(C)[C@@H]1CC[C@]2(C(=O)OCCOCCOCC[P+](c3ccccc3)(c3ccccc3)c3ccccc3)CC[C@]3(C)[C@H](CC[C@@H]4[C@@]5(C)CC[C@H](OC(C)=O)C(C)(C)[C@@H]5CC[C@]43C)[C@@H]12`, the growth in assay [1] was -84.6% (active); in [2] it was -93.8% (active); in [3], -84.9% (active); in assay [4], -80.5% (active); in assay [5], -87.3% (active); in [9] it was -75.2% (active). Moreover, the growth in assay [6] is -88.3% (active); in assay [7] it was -91.6% (active); in assay [8], -75.7% (active).

As for `C=CCn1c(SCC(=O)Nc2ccc(C(=O)/C=C/c3ccc(Cl)cc3)cc2)nnc1-c1cc(OC)c(OC)c(OC)c1`, the growth in assay [10] was 79.6%; in assay [2], 101%; in assay [3], 98.3%; in assay [4], 99.6%; in assay [5], 89.2%; in assay [9], 76.3%. The values for the growth in assay [6], in assay [7] and in assay [8] were 85.6%, 81% and 110%, respectively.

For `CC(C)NS(=O)(=O)c1cccc(-c2ccc3c4c(n(CCCN(C)C)c(=O)c3c2)-c2ccccc2C4=O)c1`, the growth in assay [1] was 98.6%; in assay [2] it was 104%; in [3], 101%; in [5] it was 114%; in assay [6], 83.5%; in assay [7], 33.8%. For the same molecule, the growth in assay [8] was 98.9%.

Take `CC(=O)OC[C@]12CC[C@@H](c3cn(Cc4ccc(Cn5cc([C@@H]6CC[C@]7(COC(C)=O)CC[C@]8(C)[C@H](CC[C@@H]9[C@@]%10(C)CC[C@H](OC(C)=O)C(C)(C)[C@@H]%10CC[C@]98C)[C@@H]67)nn5)cc4)nn3)[C@@H]1[C@H]1CC[C@@H]3[C@@]4(C)CC[C@H](OC(C)=O)C(C)(C)[C@@H]4CC[C@@]3(C)[C@]1(C)CC2`: the growth is 98.3% in [1]; 97.6% in assay [2]; 94.9% in assay [3]; 104% in assay [4]; 103% in assay [5]; 88.5% in assay [9]. The growth in assay [6] was 93.5%; in assay [7], 95.5%; in assay [8], 105%.

Consider `c1cc(CNC23CC4CC(CC(C4)C2)C3)cc(C[N+](Cc2cccc(CNC34CC5CC(CC(C5)C3)C4)c2)(Cc2cccc(CNC34CC5CC(CC(C5)C3)C4)c2)Cc2cccc(CNC34CC5CC(CC(C5)C3)C4)c2)c1` (configuration not stated), for which the growth in assay [1] was 42.1% [42 µM]; in [2], 37.1% [42 µM]; in assay [3], 33.1% [42 µM]; in assay [4] it was 3.83% [42 µM] (active); in [5], 32.8% [42 µM]; in assay [9], -56.4% [42 µM] (active). For the same molecule, the growth in assay [6] was 16.2% [42 µM]; in assay [7], 18.3% [42 µM]; in [8], -40.9% [42 µM] (active).

As to `COc1ccc(Nc2cc(NC(=O)CNc3cc(OC)c(Cl)c(OC)c3Cl)ncn2)cc1`, the growth is 90.2% in assay [1]; 88% in [2]; 83.1% in assay [3]; 89.3% in assay [4]; 74.3% in assay [5]; 65.5% in assay [9]. Further, the growth was 71.1% in assay [6], 88.1% in assay [7] and 89.5% in assay [8].

With `Cc1ccc2nc3nc4ccc[nH]c4cc3c2c1`, the growth is 65.1% in assay [1]; 72.5% in [2]; 76.4% in assay [3]; 121% in [5]; 90.1% in assay [9]; 97.6% in [6]. The growth in assay [7] is 108%; in assay [8], 82.1%.

Consider `CC(=O)Nc1ccc2c(c1)Cc1cc(F)ccc1-2`, for which the growth in [1] is 90.8%; in [2], 86.9%; in assay [3], 84.8%; in [4], 106%; in [5], 93.4%; in [9], 73.7%. The growth is 92.5% in [6], 98% in [7] and 124% in assay [8].

As to `c1ccc2c3c([nH]c2c1)C(c1ccc(C2NCCc4c2[nH]c2ccccc42)cc1)NCC3` (configuration not stated), the growth in [1] was 72.4%; in assay [2] it was -1.54% (active); in [3] it was -70.3% (active); in assay [4] it was -71.6% (active); in assay [5] it was 20.8%; in assay [9], -72.4% (active). Moreover, the values for the growth in assay [6], in assay [7] and in assay [8] were -85.1% (active), -68.1% (active) and -81.5% (active), respectively.

Regarding `Cn1c2ccccc2c2c(OC(=O)c3ccccc3)c3c(nc21)-c1ccccc1C3`, the growth is 86.1% in assay [1]; 92.9% in assay [2]; 73.1% in [3]; 105% in assay [4]; 91.5% in assay [5]; 58.2% in assay [9]. Also, the growth in assay [6] was 93.1%; in assay [7] it was 96.9%; in [8], 121%.

Turning to `COC(=O)c1ccc2c(c1)NC(=O)[C@@H]1CCCN21`, the growth was 88.6% in [1]; 99.3% in [2]; 85.7% in assay [3]; 106% in assay [4]; 87.5% in assay [5]; 70% in assay [9]. Moreover, the growth in assay [6] is 98.2%; in assay [7], 97.8%; in [8] it was 108%.

For `Cc1nc2sc(C(=O)Nc3ccccc3)c(N)c2cc1C(C)O` (configuration not stated), the growth in [1] is 39%; in assay [2], 49.9%; in assay [3] it was 30.1%; in assay [4] it was 11.2%; in [5] it was 73%; in [9] it was 18.3%. Also, the values for the growth in assay [6], in assay [7] and in [8] were 25.6%, 31.1% and 6.99% (active), respectively.

Turning to `COc1cc(NC(=O)c2cc(O)c(C/C=C(\C)CCC=C(C)C)c(O)c2)cc2c1O[C@]1(C)CC[C@@H](O)C(C)(C)[C@H]1C2`, the growth in assay [1] is 25.1%; in assay [2] it was 41.5%; in [3], 12.1%; in assay [4], 11.4%; in assay [5] it was -9.24% (active); in [9], 12.8%. Further, the growth in [6] was 14.5%; in assay [7], -19% (active); in assay [8] it was -22.3% (active).

Turning to `O=[N+]([O-])c1ccc(N=Nc2c(O)c(N=Nc3cc([N+](=O)[O-])cc([N+](=O)[O-])c3O)cc(N=Nc3cc(S(=O)(=O)O)cc4cc(S(=O)(=O)O)cc(O)c34)c2O)cc1`, the growth in [1] is 96.4%; in [2], 89.3%; in assay [3], 98.6%; in assay [4], 105%; in assay [5], 101%; in assay [9], 86.6%. Further, the growth in assay [6] is 102%; in [7], 103%; in assay [8], 108%.

With `O=CN1N=C(c2ccc3c(c2)OCO3)CC1c1cccc(Nc2ccnc3cc(C(F)(F)F)ccc23)c1` (configuration not stated), the growth is 68.9% in [1]; 107% in [2]; 81.2% in assay [3]; 86.4% in assay [4]; 73% in assay [5]; 68.3% in assay [9]. The growth is 83.9% in [6], 90.7% in assay [7] and 67.5% in assay [8].

`O=c1c2ccccc2n(CC(O)CN2CCCC2)c2c(Br)cccc12` (configuration not stated): the growth in [1] is 131%; in assay [2], 110%; in assay [3], 100%; in [4], 106%; in [5], 90.2%; in assay [9], 101%. The growth was 87% in [6], 98.8% in assay [7] and 82.4% in [8].

As for `Cc1nn(-c2ccc(-c3ccc(OC(F)(F)F)cc3)cc2)c2nc(-c3ccccc3)nc(N)c12`, the growth in [1] is 97.7%; in assay [2] it was 86.4%; in assay [3], 95.8%; in assay [4], 83.2%; in assay [5], 66.4%; in [9], 83.7%. Also, the growth in assay [6] was 85.2%; in assay [7] it was 93.8%; in assay [8] it was 121%.

As to `COc1ccc2nc3c(n2c1)C(=O)C(=O)c1ccccc1-3`, the growth is -42.1% (active) in assay [1]; -60.9% (active) in [2]; -72.9% (active) in assay [3]; 14.9% in assay [4]; 37.4% in assay [5]; -69.9% (active) in assay [9]. In addition, the growth was -24.3% (active) in assay [6], 8.6% (active) in assay [7] and 42.7% in assay [8].
